Data on 14 molecules can be found in paper PMC12136788.

In all, about 5,800 sequences were measured (“enrichment r”: median about 0.68, highest 2% from about 11 on). Many of the other results were omitted from the sample, so the highest values are more common in it than they were.

To fix the notation:
B1: chr19:44386474:44388102:-|CDS|ENSG00000267508|control|control|control (ssRNA)
RNA: GGGAGUUCUACAGUCCGACGAUCGGCAUGUGGUAAGGGCUUCAGUCGUAAUUCAUACCUCCUUGCCCAUCAGAGAGUGCAUAUAGAUGAGACACAGUACACACACUGUGAGCGUGGAAAGGACCUUCUGACUCAUCAAAGACUCAACAGAGGAUUGAGCAUCA
B2: ENSG00000198589:be:win_1001|CDS|ENSG00000198589|bound_else_gene|NA|bound_elsewhere_windowed (ssRNA)
RNA: GGGAGUUCUACAGUCCGACGAUCUCAACACUAGCGAUACCUUUGACAAAUGUUUCCUGGGCUCAUCAGAAACAGCAGAUGCUAAUAGAGUAUUCUGUGGUCAGAUGACUGCAGUUUACCUUUUCAGUGAAGCUCUAAAUGCAGCAACAGAGGAUUGAGCAUCA
B3: chr1:114568131:114568247:-|CDS|ENSG00000116752|unk|total|mutant (ssRNA)
RNA: GGGAGUUCUACAGUCCGACGAUCUUCCCGUUGGGUAUCCCUGGUCAGUAAGAAUUAUGAGAUUGAACGGACUAUUGUUCAGCCCGAAAAUGAAAUCUAUCAAAUUAAGCAGCAACAUGGAGAGGCAAACAAAGAAAACAUCCGCAACAGAGGAUUGAGCAUCA
B4: chr11:85659139:85659240:-|3pUTR|ENSG00000137504|msi1|FALSE|unique (ssRNA)
RNA: GGGAGUUCUACAGUCCGACGAUCGUCUGAUUUAGUAAAAUUUUAAAGCUAAAUAAUCUGAUGACUCUUGAAAGUUUAAUUGGUAGUAUGACAUUUAUGUUUUUUUCCCCCAGACUCACAGCCAAUACAAAGUUUUGAGACUCCCAACAGAGGAUUGAGCAUCA
B5: ENSG00000124766:be:win_2851|3pUTR|ENSG00000124766|bound_else_gene|NA|bound_elsewhere_windowed (ssRNA)
RNA: GGGAGUUCUACAGUCCGACGAUCUAAUCAGAUGCCAUUUUAUAUGUGGACGUAUUUAUACUGGCCAAACAUAUUUUUUCUUUUGUCCCUUUUUUUCUUUCCUUUCUUUUUACUUCCUUUAUUUCUUUAUUCCUUCCUUUUCCUCAACAGAGGAUUGAGCAUCA
B6: chr2:27041412:27041530:+|3pUTR|ENSG00000119777|msi1_unk|FALSE|overlapping (ssRNA)
RNA: GGGAGUUCUACAGUCCGACGAUCACUUCAAAAUGCCCAGCCUGCCCCAAAUGCCUCUAAGCCCCUCCCUGUCCCCUCCCUUGUAGUCCUACUUCUUCCAACUUUCCAUUCCCCAUCAUGCUGGGGGUCUUGGUCACAAGGCUCCAACAGAGGAUUGAGCAUCA
B7: chr7:158693335:158693439:-|CDS|ENSG00000146918|unk|total|mutant (ssRNA)
RNA: GGGAGUUCUACAGUCCGACGAUCAAGGAAACAGAAAGAAGAAUUAUGGCAAAGGCUGAAGAAUUUAUUGACAGAUGUGUUGUCCGAAAGCCCAGUGGAUGGGUGGCAGGCCGUGGAAGCCCAGGGUGAAGACAAUAUGGAAACCAACAGAGGAUUGAGCAUCA
B8: chr12:107752058:107752159:-|CDS|ENSG00000110851|unk|FALSE|unique (ssRNA)
RNA: GGGAGUUCUACAGUCCGACGAUCUAACUCUAUAAAUGUUGAUGGUAAUACAGCAUUAUCUAUCACCAAUAACCCUUCAGCACUAGAUCCCUAUCAGUCCAAUGGAAAUGUUGGAUUAGAACCAGGCAUUGUUUCAAUAGACUCCAACAGAGGAUUGAGCAUCA
B9: chr19:38730201:38730298:+|3pUTR|ENSG00000130402|msi1_unk|FALSE|overlapping (ssRNA)
RNA: GGGAGUUCUACAGUCCGACGAUCCAGAGAAUUACUAUUUACUUUAUUAACUUACGGAUUUAUUAUAUAAAUAUAUAUUCACCUAGCAACAUAUCUCUGCCGUCUCUCCUGCUCUCAUAAUGAAGACAUAGCCGAUUCUCUGCCCAACAGAGGAUUGAGCAUCA
B10: chr3:58425360:58425463:+|3pUTR|ENSG00000168297|unk|FALSE|unique (ssRNA)
RNA: GGGAGUUCUACAGUCCGACGAUCAGACAGCUCCUAGAAACAUUCCUCUUACAGUUCAUUUCUCUAAAGCAUUUUCUGAUUCUUAGAUAACUCCAAUUUUUGCUACCUUUAUCUUAGACAUUAACACUAUAGCCCAAAGCAUAGCAACAGAGGAUUGAGCAUCA
B11: ENSG00000136451:be:win_1351|CDS|ENSG00000136451|bound_else_gene|NA|bound_elsewhere_windowed (ssRNA)
RNA: GGGAGUUCUACAGUCCGACGAUCCCAUUAUCCAUGACCUCUCCUUUAACACUCACUACCCCAGUCAACCUCCCCACCCCCGUCACUGCCCCAGUGAAUAUAGCACACCCUGUCACCAUCACAUCUCCAAUGAAUCUACCCACACAACAGAGGAUUGAGCAUCA
B12: chr7:158734047:158734148:-|3pUTR|ENSG00000117868|msi1_unk|FALSE|overlapping (ssRNA)
RNA: GGGAGUUCUACAGUCCGACGAUCCUACCCGGAACACACCCUCUCACAGACGUACCAAUGUUAUUUUUAUAAUUUCAUGGAUUUAGUUAUACAUACCUUAAUAGUUUUAUAAAAUUGUUGACAUUUCAGGCAAAUUUGGCCAAUCAACAGAGGAUUGAGCAUCA
B13: chr2:165880514:165880799:-|CDS|ENSG00000123607|control|control|control (ssRNA)
RNA: GGGAGUUCUACAGUCCGACGAUCGAUGGCAUGGAAAUAUAGCAAUCGGACAAAUCCGGCAGUAGGUGAGUUUGGCAAUCACCUAGAUUUUUCACAGAAAAAUUAUGUUGUAUUUAUUAAUUUUCAUUUAAAUGCAUUUGAUUUCAACAGAGGAUUGAGCAUCA
B14: chr14:75059847:75060235:-|three_prime_utr|ENSG00000119640|control|control|control (ssRNA)
RNA: GGGAGUUCUACAGUCCGACGAUCAACCACAUUAAAAAAAUAAAAAGGAUAACUGGAAAAUCCCAAAAUAUUUGGAAACCAUAUAGCACACUUACUUCUAAAAUUGUGGUAGAAUACAUAUAACAUAGAAAUUAUUGUUCUAACCAACAGAGGAUUGAGCAUCA

This assay deals with T1, UNK ZnF1-6 (called full-length) (human, UniProt Q9C0B0 30-357).
T1 sequence: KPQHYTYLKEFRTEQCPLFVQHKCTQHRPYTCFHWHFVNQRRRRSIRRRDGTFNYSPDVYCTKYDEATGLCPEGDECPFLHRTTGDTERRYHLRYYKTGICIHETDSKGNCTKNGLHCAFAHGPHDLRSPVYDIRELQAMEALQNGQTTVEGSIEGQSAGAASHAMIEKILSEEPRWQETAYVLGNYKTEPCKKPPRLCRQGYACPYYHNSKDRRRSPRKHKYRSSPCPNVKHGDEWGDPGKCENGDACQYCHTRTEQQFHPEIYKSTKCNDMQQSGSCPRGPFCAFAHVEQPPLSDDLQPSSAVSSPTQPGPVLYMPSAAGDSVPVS
The assay can be described thus: nsRBNS (natural sequence RNA bind-n-seq); RBNS binding buffer (assumed for nsRBNS): 25 mM Tris pH 7.5, 150 mM KCl, 3 mM MgCl2, 0.01% Triton X-100, 500 ug/ml BSA, 20 U/ml SUPERase-In, 4 C; UNK is unkempt and MSI1 is Musashi-1; names of the RNAs are library labels; protein concentration not given here; high values mean tight binding.
Turning to B1, the binding signal amounted to 0.503 enrichment R. Consider B2, for which the binding signal is 0.527 enrichment R. To B3 belongs 0.717 enrichment R.

Molecule B4 yielded a binding signal of 1.52 enrichment R. Under B5 stands 8 enrichment R; under B6, 1.6 enrichment R. To B7 belongs 1 enrichment R; to B8, 0.391 enrichment R.

For B9, the binding signal is 20.4 enrichment R. Under B10 stands 3.62 enrichment R; under B11, 1.83 enrichment R; under B12, 33.1 enrichment R.

B13 showed a binding signal of 0.541 enrichment R. To B14 belongs 2.02 enrichment R.
